# The list is not random: actives were taken first. Their share in the collection is about 1.1%.
# Menin MLL FP TR – inhibitors of human menin-MLL interaction, mutant MLL peptide | Potency, µM (top dose mostly 61.6 µM), actives largely listed as inhibitors | 270,000 compounds, 0.23% hits | Menin + Texas Red MLL mutant peptide, fluorescence polarization | O00255; active = well fitted inhibition curve with a large enough effect in the polarisation, with a control signal flat, not every such curve was filed as active; inconclusive = small, poorly fitted or top-dose-only effect, or effect the other way, or a change in a side signal; inactive = no such curve, though single readings can be large or run the other way; the % refers to the polarisation
# Menin-MLL FL inh – displaces fluorescein MLL peptide from human menin | Fluorescence polarization, fluorescein-MLL peptide displacement from menin | FP activity change, % at 61.4 µM | 290,000 tested, under 10 active; active = well fitted curve in the direction sought with a large enough effect in the polarisation, not every such curve was filed as active; inconclusive = small, poorly fitted or top-dose-only effect, or effect the other way, or a change in a side signal; inactive = no such curve, though single readings can be large or run the other way; the % refers to the polarisation
# KCNH2 WT inh – inhibitors of human wildtype KCNH2 potassium channel; 340,000 compounds, 0.37% hits; Q12809; U2OS, BacMam KCNH2, thallium flux FluxOr; stronger effect = lower value; activity change, % at 1.84 µM; AID 720551;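 active = maximum activity change below -70%; inconclusive = maximum activity change between -70% and -50%; inactive = maximum activity change above -50%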
# Target sequence (Q12809 whole entry, looked up): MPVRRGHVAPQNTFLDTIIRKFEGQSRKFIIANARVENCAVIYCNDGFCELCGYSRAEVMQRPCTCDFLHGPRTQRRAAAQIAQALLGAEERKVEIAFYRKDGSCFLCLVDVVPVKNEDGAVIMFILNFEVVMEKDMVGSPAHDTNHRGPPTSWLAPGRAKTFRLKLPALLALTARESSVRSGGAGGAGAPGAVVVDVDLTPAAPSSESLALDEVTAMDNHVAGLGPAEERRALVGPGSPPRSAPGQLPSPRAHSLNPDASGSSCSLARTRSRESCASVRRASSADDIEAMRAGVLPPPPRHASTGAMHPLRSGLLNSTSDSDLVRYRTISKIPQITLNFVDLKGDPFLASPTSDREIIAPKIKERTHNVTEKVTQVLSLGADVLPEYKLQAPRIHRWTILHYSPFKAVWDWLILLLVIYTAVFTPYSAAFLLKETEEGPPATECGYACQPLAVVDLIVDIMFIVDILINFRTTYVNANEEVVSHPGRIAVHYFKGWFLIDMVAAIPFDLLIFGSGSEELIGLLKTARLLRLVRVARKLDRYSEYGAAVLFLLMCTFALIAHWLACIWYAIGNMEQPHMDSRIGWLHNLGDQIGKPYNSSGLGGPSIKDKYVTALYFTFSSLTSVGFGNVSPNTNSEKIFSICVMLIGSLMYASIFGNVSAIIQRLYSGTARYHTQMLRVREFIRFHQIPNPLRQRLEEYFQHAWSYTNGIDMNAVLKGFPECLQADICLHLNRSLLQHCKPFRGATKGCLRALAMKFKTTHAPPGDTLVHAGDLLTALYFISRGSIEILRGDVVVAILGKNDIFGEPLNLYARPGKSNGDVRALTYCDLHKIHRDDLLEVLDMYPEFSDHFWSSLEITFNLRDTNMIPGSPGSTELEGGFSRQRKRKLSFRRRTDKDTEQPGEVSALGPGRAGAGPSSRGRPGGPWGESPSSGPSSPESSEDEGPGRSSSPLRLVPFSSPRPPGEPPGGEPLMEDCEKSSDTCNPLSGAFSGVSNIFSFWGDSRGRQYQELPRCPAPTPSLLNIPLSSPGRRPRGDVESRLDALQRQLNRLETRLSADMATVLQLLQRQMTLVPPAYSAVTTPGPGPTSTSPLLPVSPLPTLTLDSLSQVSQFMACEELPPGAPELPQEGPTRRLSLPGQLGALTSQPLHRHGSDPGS
#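 U2OS cells transduced with wild-type KCNH2 virus are loaded with FluxOr dye for 45 min, and thallium flux is measured in kinetic reads before and after stimulation buffer. Rate constants are normalized to DMSO controls.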
# KCNH2 3.1 inh – blocks the human KCNH2 3.1 channel isoform. U2OS KCNH2 3.1, thallium flux FluxOr; stronger effect = lower value. activity change, % (tested at about 1.8 µM). 340,000 compounds, 0.95% hits. AID 720553;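 active = maximum activity change below -70%; inconclusive = maximum activity change from -70% to -50%; inactive = maximum activity change above -50%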;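 note: thallium influx rate constant from kinetic fluorescence after stimulation buffer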
#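 U2OS cells transduced with KCNH2 3.1 mutant virus (1.77 x 10^8 /mL, 4 h), plated overnight at 37 C, loaded 45 min with FluxOr dye plus Red40 quencher. Thallium flux rate constant from kinetic reads after stimulation buffer, normalised to controls.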
# CXXC DNA block – blocks binding of human MLL CXXC domain to DNA; 290,000 compounds, 0.037% hits; Q03164; MLL-CXXC / FITC-HOXA9 DNA fluorescence polarization; Potency, µM (top dose mostly 115 µM), most hits filed as inhibitors; active = well fitted inhibition curve with a large enough effect in the polarisation, with a control signal flat, not every such curve was filed as active; inconclusive = small, poorly fitted or top-dose-only effect, or effect the other way, or a change in a side signal; inactive = no such curve, though single readings can be large or run the other way; the % refers to the polarisation
#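 Steps: dispense CXXC domain solution (7 uM) → pin compounds or unlabeled HOX-A9 DNA control → 5 min ambient → add FLSN-HOX-A9 solution (50 nM) → spin → 30 min ambient → fluorescence polarization. Tris pH 7.5/NaCl/DTT/BSA buffer.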
# MLL CXXC Fl – MLL CXXC-DNA interaction inhibition, fluorescein FP; shares compounds with CXXC DNA block; MLL CXXC-DNA binding, fluorescein FP; Potency, µM (top dose mostly 345 µM), actives largely listed as inhibitors; 200 compounds, 70% hits; note: nearly all actives have a fitted effect of over 80% in size
# MLL CXXC TxRed – inhibitors of human MLL CXXC domain-DNA interaction, Texas Red format; shares compounds with CXXC DNA block; MLL CXXC-DNA binding, Texas Red fluorescence polarization; Potency, µM (series often up to 345 µM), most hits filed as inhibitors; 200 compounds, 40% hits; note: nearly all actives have a fitted effect of over 75% in size
# MLL CXXC TRF – MLL CXXC-DNA interaction inhibition, HTRF readout; shares compounds with CXXC DNA block; MLL CXXC-DNA binding, HTRF, biochemical; Potency, µM (doses to about 172 µM), most hits filed as inhibitors; 210 compounds, 30% hits; AID 624162; note: nearly all actives have a fitted effect of over 80% in size
# A number is an active result; i = inactive; ? = inconclusive; nt = no result given; ! = a repeat was not active; [ ] = dose if it differs, or a comment. Unless noted, calls come from the whole dose curve; as a rule, active = well fitted inhibition curve with a large enough effect; inconclusive = small, poorly fitted or top-dose-only effect; inactive = no such curve, though single readings can be large or run the other way.
SMILES,Menin MLL FP TR,Menin-MLL FL inh,KCNH2 WT inh,KCNH2 3.1 inh,CXXC DNA block,MLL CXXC Fl,MLL CXXC TxRed,MLL CXXC TRF
CCOc1ccc(C2OC34CCCCC3C(C#N)(C#N)C2(C#N)C(=N)O4)cc1OC (stereo not drawn),nt,?,i,i,25.1µM,17.9µM,35.6µM,i
O=C1NN(c2ccccc2)C(=O)/C1=C\c1ccc2c(c1)OCO2,i,i,i,i,?,28.3µM,?,i
Cc1ccc2nc(CCc3nc4ccc(C)cc4[nH]3)[nH]c2c1,i,i,i,i,?,nt,nt,nt
Cc1c(NS(=O)(=O)c2ccc(Br)cc2)c(=O)n(-c2ccccc2)n1C,?,i,i,i,i,nt,nt,nt
COc1cc(C2NC(=S)NC(C)=C2C(=O)c2ccccc2)ccc1O (stereo not drawn),i,i,i,i,i,nt,nt,nt
CCC(Oc1ccccc1C)C(=O)N1CCCN(C)CC1 (stereo not drawn),i,i,i,i,i,nt,nt,nt
CC(C)C(=O)Nc1c(-c2ccc(Cl)cc2)c(=O)c2ccccc2n1C,i,i,i,i,?,?,i,i
O=c1[nH]c2ccc(S(=O)(=O)Nc3ccc(Cl)cc3)cc2o1,nt,nt,i,?,i,nt,nt,nt
CCN(CC)CCN1C(=O)c2cccc3cc(N)cc(c23)C1=O,i,?,i,i,35.5µM,89.5µM,?,i
COc1ccc(C(=O)c2c3ccc(C(F)(F)F)cc3[n+]([O-])n2CCCN)cc1,nt,nt,i,?,nt,nt,nt,nt
COc1ccccc1NS(=O)(=O)c1cccc(NC(=O)CCNC(=O)c2ccccc2OC)c1,nt,nt,i,i,nt,nt,nt,nt
CCN(CC)c1ccc2cc(-c3nc(-c4ccc(OC)cc4)cs3)c(=O)oc2c1,i,?,-233.4,-132.5,?,0.448µM,?,i
Cc1ccc(C2OC34CCCCCC3C(C#N)(C(=N)O4)C2(C#N)C#N)cc1 (stereo not drawn),i,i,i,i,7.94µM,i,?,i
COc1ccc(CN(C)C(=O)c2ccccc2Sc2ccccc2C#N)cc1OC,nt,nt,i,i,i,nt,nt,nt
CCC12OC(=N)C(C#N)(C1C)C(C#N)(C#N)C(c1ccccc1)O2 (stereo not drawn),i,i,i,i,20µM,12.6µM,22.5µM,i
Cc1cccc(NC(=O)COC(=O)CCc2c[nH]c3ccccc23)c1,nt,nt,i,i,nt,nt,nt,nt
COc1ccc(NC(=O)Cc2ccsc2)cc1S(=O)(=O)N1CCOCC1,nt,nt,i,i,nt,nt,nt,nt
CC(=O)[C@]1(O)Cc2c(O)c3c(c(O)c2[C@@H](O[C@H]2C[C@H](N)[C@H](O)[C@H](C)O2)C1)C(=O)c1ccccc1C3=O,?,?,i,i,?,2µM,100µM,i
CC(=O)[C@]1(O)Cc2c(O)c3c(c(O)c2[C@@H](O[C@H]2C[C@H](N)[C@H](O)[C@H](C)O2)C1)C(=O)c1c(O)cccc1C3=O,?,?,nt,nt,?,6.33µM,22.5µM,i
O=C(Nc1ccccc1Cl)Oc1ccc(-c2ccccc2)cc1,i,i,i,i,i,nt,nt,nt
CC(C)OC(=O)CC(=O)c1sc2nc3c(cc2c1N)CN(C)CC3,i,?,i,i,12.6µM,44.8µM,?,?
O=C(O)c1ccc(S(=O)(=O)/N=C2\C=C(Nc3ccccc3F)C(=O)c3ccccc32)cc1,?,i,i,i,?,113µM,142µM,i
CO[C@H](C(=O)[C@@H](O)[C@@H](C)O)C1Cc2cc3cc(O[C@H]4C[C@@H](O[C@H]5C[C@@H](O)[C@H](O)[C@@H](C)O5)[C@@H](O)[C@@H](C)O4)c(C)c(O)c3c(O)c2C(=O)[C@H]1O[C@H]1C[C@@H](O[C@H]2C[C@@H](O[C@H]3C[C@](C)(O)[C@H](O)[C@@H](C)O3)[C@H](O)[C@@H](C)O2)[C@H](O)[C@@H](C)O1 (stereo partly drawn),i,?,nt,nt,39.8µM,i,i,i
CC(C)COC(=O)N(C)C[C@@H]1OCc2cnnn2CCCC(=O)N([C@@H](C)CO)C[C@H]1C,nt,nt,i,i,nt,nt,nt,nt
Cc1ccc(-n2cc(CN3CCNC(=O)CC3)c(-c3ccc(F)cc3)n2)cc1,nt,i,i,i,i,nt,nt,nt
SMILES,Menin MLL FP TR,Menin-MLL FL inh,KCNH2 WT inh,KCNH2 3.1 inh,CXXC DNA block,MLL CXXC Fl,MLL CXXC TxRed,MLL CXXC TRF
CC(=O)OCC(CO)OC(C)=O (stereo not drawn) (tested in a mixture with another compound),i,i,nt,nt,nt,nt,nt,nt
CC(C)C1OC2(C)OC(=N)C1(C#N)C(C#N)(C#N)C2c1ccccc1 (stereo not drawn),i,?,i,i,17.8µM,89.5µM,44.8µM,i
Cc1cc(C(=O)N2CCN(c3ccc([N+](=O)[O-])cc3)CC2)co1,i,i,i,?,i,nt,nt,nt
Nc1cc2c3c(cccc3c1)C(=O)N(CCN1CCCC1)C2=O,i,?,i,i,7.94µM,142µM,?,i
COC(C(=O)C(O)C(C)O)C1Cc2cc3cc(OC4CC(OC5CC(O)C(O)C(C)O5)C(O)C(C)O4)c(C)c(O)c3c(O)c2C(=O)C1OC1CC(OC2CC(OC3CC(C)(O)C(O)C(C)O3)C(O)C(C)O2)C(O)C(C)O1 (stereo not drawn),i,?,nt,nt,?,nt,nt,i
Cc1ccc(C(=O)Nc2ccc(S(=O)(=O)O)c3cc(S(=O)(=O)O)cc(S(=O)(=O)O)c23)cc1NC(=O)c1cccc(NC(=O)Nc2cccc(C(=O)Nc3cc(C(=O)Nc4ccc(S(=O)(=O)O)c5cc(S(=O)(=O)O)cc(S(=O)(=O)O)c45)ccc3C)c2)c1,i,i,nt,nt,7.94µM,20µM,22.5µM!,4.85µM

# Assay outcomes deposited in PubChem by National Center for Advancing Translational Sciences (NCATS).
